# Assay results as given in PubChem BioAssay AID588413 (Sanford-Burnham Center for Chemical Genomics, 2011).
# In all, about 340,000 compounds went through this assay and about 2,500 (0.74%) were called active. The full list was thinned out, with actives kept by preference. Unmarked numbers belong to inactive results.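 Rule for the calls: active = inhibition above about 55% (limit read from the data); inactive = the rest.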
# Assay: Gli-Sufu pathway antagonists, primary screen, luciferase luminescence, Sufu-KO-LIGHT cells, uHTS (AID 588413);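 note: 0% = DMSO-treated cells and 100% = wells with medium but no cells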
# Conditions: Sufu-KO-LIGHT fibroblasts, Gli luciferase reporter luminescence; at 5 µM; hits give high values
row,SMILES,inhibition
1,CCOc1ccc(-c2cc(C)[n+](CCN(CC)CC)c(-c3ccc(OCC)cc3)c2)cc1,77.8% (active)
2,COC(=O)C1=C(c2cc3ccccc3s2)C[C@@H]2CC[C@H]1N2C(=O)NC(C)C,9.18%
3,CN(C)CC1Oc2ccccc2OC1(O)c1ccccc1 (stereo not given),-3.73%
4,CC(C)Nc1nc(Cl)nc(NC(C)C)n1,1.26%
5,COc1ccc(NC(=O)c2cn(CCC#N)nc2-c2ccc([N+](=O)[O-])cc2)cc1,6.35%
6,O=C(O)CCn1cc(C=C2C(=O)NC(=S)NC2=O)c(-c2cccc(Br)c2)n1,-2.59%
7,CC[C@H]1CC2CN3CCc4c([nH]c5ccccc45)C(C(=O)OC)(C2)C13 (stereo not given in full),8.02%
8,Cc1cc(C)c2c(c1)NP(=S)(c1ccccc1)N2 (stereo not given),-6.68%
9,CCOc1cccc(=NC2CCCCC2)c2c(C)[nH]c(C)c12,79% (active)
10,CC(=O)OC1C2(CC3N4C(=O)C5(CO)SSC4(CC31O)C(=O)N5C)OC(C)C(C)(C)C2=O (stereo not given),85.7% (active)
11,N[C@@H](Cc1c[nH]c2ccccc12)c1nnc(SCc2c(F)cccc2Cl)o1,-1.34%
12,COc1cc(-n2c(=S)[nH]c3ccc(C)cc3c2=O)c(Cl)cc1Cl,-14.6%
13,CNC(=O)Nc1ccc(C(O)(C(=O)OC)C(F)(F)F)cc1 (stereo not given),11.8%
14,CC(C)CN1CCN(Cc2ccccc2C(F)(F)F)CC1CCO (stereo not given),20.7%
15,O=C1C2(Cl)C3(Cl)C4(Cl)C(Cl)(Cl)C5(Cl)C3(Cl)C1(Cl)C5(Cl)C24Cl (stereo not given),-3.44%
16,COC(=O)COc1cc(C)cc2oc(=O)c3c(c12)CCCC3,-1.17%
17,COc1ccc(-c2nn(CCC#N)cc2C(=O)Nc2ccc(C(C)=O)cc2)cc1,-28.4%
18,CCOP(=O)(OCC)C(NC(=O)c1ccc(OC)cc1)C(Cl)(Cl)Cl (stereo not given),-2.69%
19,C=CCN(CC=C)C(=O)Nc1ccc(OCC)cc1,-12.4%
20,Cc1ccccc1NC(=O)COC(=O)c1cc(C)n(C2CC2)c1C,0.92%
21,CC1=C2C(=O)C3C(CC=C4CC(OC5OC(O)C(O)C(O)C5CO)CCC43C)C2CCC12OC1CC(C)CNC1C2C (stereo not given),-0.71%
22,CC1=CC(=Cc2sc3ccccc3[n+]2C)C=C(C)O1,80.9% (active)
23,CCCCCCCCCCCCn1ccc(=N)cc1,87.5% (active)
24,CCOP(=O)(OCC)C(NC(=O)c1ccc(C)cc1)C(Cl)(Cl)Cl (stereo not given),2.77%
25,O=C1NC(=O)C(CCc2ccccn2)(Cc2cccc(Cl)c2Cl)C(=O)N1c1ccc(Br)cc1 (stereo not given),0.16%
26,O=C(C1CC(=O)N(C2CCCC2)C1)N1CCC2(CC1)OCCO2 (stereo not given),-2.84%
27,CCN(CC)CCOC(=O)c1cc2cc(COC)ccc2o1,0.39%
28,CCC(C)(O)C(=O)OC1C(=O)OC2CC3C(C)=CC(=O)C(O)C3(C)C3C4(O)OCC23C1C(C)C4O (stereo not given),82% (active)
29,O=C1/C(=C\c2ccc3c(c2)OCO3)N2CCC1CC2,16.5%
30,Cc1ccnc(-n2c(C)cc(/C=C3\C(=O)NC(=S)N(C)C3=O)c2C)c1,7.71%
